In PubChem BioAssay (Tox21):
Values without a mark were called inactive. Inconclusive results are not listed. Where a call stands in place of a potency, no number is given. Activity calls are given as the source filed them. Unless noted, calls follow the shape of the dose curve; as a rule, active = well fitted curve in the direction sought with a large enough effect in the repeat runs; inconclusive = weak or mixed curves; inactive = no such curve, though single readings can be large; an effect the other way counts as inactive or inconclusive.

Assays:
[1] = A CellTox Green Cytotoxicity Assay to monitor cytotoxicity in HepG2 cells - 8 hour (AID 1224890); also: nearly all actives have a fitted effect of over 45% in size; also: potency is read from the fitted curve at half-maximal effect
Method in brief: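 HepG2 cells were seeded together with the CellTox Green dye at 600 cells/well, left 5 h at 37 C/5% CO2, then given compounds in DMSO. Fluorescence from dye bound to dead-cell DNA was read repeatedly over 40 h of treatment at 37 C.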

[2] = qHTS assay to identify small molecule antagonists of the estrogen receptor alpha (ER-alpha) signaling pathway using the BG1 cell line in the presence of 0.1 nM 17-beta-estradiol - cell viability counter screen (AID 1259241); also: nearly all actives have a fitted effect of over 40% in size; also: potency is read from the fitted curve at half-maximal effect
Method in brief: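 Cells were plated and left 24 hr, compounds in DMSO were pinned in, 17beta-estradiol was added to 0.1 nM final, and after 22 hr CellTiter-Fluor reagent was added for 30 min before fluorescence was read.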

[3] = qHTS assay to identify small molecule antagonists of the androgen receptor (AR) signaling pathway using the MDA cell line in the presence of 0.5 nM R1881 - cell viability counter screen (AID 1259242); also: nearly all actives have a fitted effect of over 45% in size
Method in brief: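 MDA-kb2 cells (human breast carcinoma, stably carrying MMTV-luciferase reporter) were exposed to compounds with 0.5 nM R1881 (final) for 16 hr at 37C, 0% CO2; viability then read as live-cell protease fluorescence (CellTiter-Fluor, 30 min) in the same wells.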

[4] = qHTS assay to identify small molecule HDAC inhibitors (AID 1259364); also: nearly all actives have a fitted effect of over 45% in size; also: potency is read from the fitted curve at half-maximal effect
Method in brief: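 Wild-type HCT-116 cells were plated overnight, exposed to compounds for 2 h at 37 °C, then given HDAC-Glo class I/II luminogenic reagent for 30 min at room temperature before luminescence was read.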

[5] = qHTS assay to identify small molecule HDAC inhibitors - cell viability counter screen (AID 1259365); also: series mostly up to about 92 µM; nearly all actives have a fitted effect of over 50% in size
Method in brief: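 Counter screen in wild-type HCT-116 cells: compounds dissolved in DMSO are pin-transferred onto overnight-plated cells and left 2hr at 37C. ATP-based CellTiter-Glo luminescence then measures viable cells.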

[6] = qHTS assay to identify small molecule agonists of the sonic hedgehog signaling (Shh) pathway - cell viability counter screen (AID 1259366); also: nearly all actives have a fitted effect of over 50% in size; also: potency is read from the fitted curve at half-maximal effect
Method in brief: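 Cells are plated at 2,000 per well and left 4hr at 37C, 5% CO2 before compound addition. After 23hr of treatment, CellTiter-Fluor reagent is added for 1hr at 37C and fluorescence is measured.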

[7] = qHTS assay to identify small molecule antagonists of the sonic hedgehog signaling (Shh) pathway - cell viability counter screen (AID 1259367); also: nearly all actives have a fitted effect of over 55% in size; also: potency is read from the fitted curve at half-maximal effect
Method in brief: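 Using CellTiter-Fluor, viability of Gli1-Luc reporter 3T3 cells is read by fluorescence in the wells used for the Shh luciferase assay. Treatment lasts 23 hr with conditioned medium, then reagent 1 hr at 37C.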

[8] = qHTS assay to identify small molecule phospholipidosis (PLD) inducers (AID 1259344; active = well fitted curve in the direction sought with a large enough effect; an effect the other way counts as inactive or inconclusive)
Method in brief: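 Fluorescent phospholipid staining (LipidTOX Red) measured by automated microscopy in fixed HepG2 cells after 24 h treatment; nuclei counterstained with Hoechst 33342; amiodarone as reference inducer.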

[9] = biological target: Androgen receptor (Homo sapiens) (UniProt P10275); test: qHTS assay to identify small molecule antagonists of the androgen receptor (AR) signaling pathway using the MDA cell line in the presence of 0.5 nM R1881 (AID 1259243); also: nearly all actives have a fitted effect of over 50% in size
Method in brief: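 MDA-kb2 human breast carcinoma cells carrying an MMTV-luciferase reporter (AR- and GR-responsive) were plated, rested 5 hr at 37C, dosed with compounds, then stimulated with 0.5 nM R1881 (final) for 16 hr; luminescence was read after ONE-Glo.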

[10] = biological target: Estrogen receptor (Homo sapiens) (UniProt P03372); test: qHTS assay to identify small molecule antagonists of the estrogen receptor alpha (ER-alpha) signaling pathway using the BG1 cell line in the presence of 0.1 nM 17-beta-estradiol (AID 1259244); also: nearly all actives have a fitted effect of over 50% in size; also: potency is read from the fitted curve at half-maximal effect
Method in brief: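 VM7Luc4E2 cells (endogenous full-length ER-alpha, stable 4xERE-luciferase) were grown 5 days in phenol red-free medium with charcoal-stripped FBS, then exposed 22 h at 37C to compounds plus 0.1 nM (final) 17beta-estradiol; ONE-Glo luminescence read-out.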

Sequence of Androgen receptor (Homo sapiens) (P10275 whole entry, looked up): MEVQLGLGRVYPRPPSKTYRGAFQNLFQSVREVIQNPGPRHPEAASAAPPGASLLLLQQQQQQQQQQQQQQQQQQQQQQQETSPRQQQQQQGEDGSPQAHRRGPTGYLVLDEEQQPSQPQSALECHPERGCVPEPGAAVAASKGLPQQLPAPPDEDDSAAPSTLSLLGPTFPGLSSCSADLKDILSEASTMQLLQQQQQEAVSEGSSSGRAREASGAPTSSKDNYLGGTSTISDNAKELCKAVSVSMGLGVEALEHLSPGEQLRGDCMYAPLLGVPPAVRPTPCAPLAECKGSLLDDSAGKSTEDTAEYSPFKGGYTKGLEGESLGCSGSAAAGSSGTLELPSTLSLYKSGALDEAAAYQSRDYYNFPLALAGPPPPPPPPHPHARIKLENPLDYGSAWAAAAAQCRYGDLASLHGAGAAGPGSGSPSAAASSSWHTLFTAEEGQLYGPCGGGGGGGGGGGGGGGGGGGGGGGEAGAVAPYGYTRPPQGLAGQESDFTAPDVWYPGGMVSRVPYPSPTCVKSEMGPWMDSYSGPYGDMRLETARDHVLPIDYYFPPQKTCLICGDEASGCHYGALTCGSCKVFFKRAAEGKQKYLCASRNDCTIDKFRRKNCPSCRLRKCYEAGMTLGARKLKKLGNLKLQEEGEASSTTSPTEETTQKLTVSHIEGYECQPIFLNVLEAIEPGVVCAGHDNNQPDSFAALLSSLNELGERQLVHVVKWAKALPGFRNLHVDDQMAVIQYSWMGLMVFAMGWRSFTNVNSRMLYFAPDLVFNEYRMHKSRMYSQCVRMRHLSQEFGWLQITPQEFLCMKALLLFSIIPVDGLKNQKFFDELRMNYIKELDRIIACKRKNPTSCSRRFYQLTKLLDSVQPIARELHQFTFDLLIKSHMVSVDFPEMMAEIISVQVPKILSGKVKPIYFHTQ
Sequence of Estrogen receptor (Homo sapiens) (P03372 whole entry, looked up): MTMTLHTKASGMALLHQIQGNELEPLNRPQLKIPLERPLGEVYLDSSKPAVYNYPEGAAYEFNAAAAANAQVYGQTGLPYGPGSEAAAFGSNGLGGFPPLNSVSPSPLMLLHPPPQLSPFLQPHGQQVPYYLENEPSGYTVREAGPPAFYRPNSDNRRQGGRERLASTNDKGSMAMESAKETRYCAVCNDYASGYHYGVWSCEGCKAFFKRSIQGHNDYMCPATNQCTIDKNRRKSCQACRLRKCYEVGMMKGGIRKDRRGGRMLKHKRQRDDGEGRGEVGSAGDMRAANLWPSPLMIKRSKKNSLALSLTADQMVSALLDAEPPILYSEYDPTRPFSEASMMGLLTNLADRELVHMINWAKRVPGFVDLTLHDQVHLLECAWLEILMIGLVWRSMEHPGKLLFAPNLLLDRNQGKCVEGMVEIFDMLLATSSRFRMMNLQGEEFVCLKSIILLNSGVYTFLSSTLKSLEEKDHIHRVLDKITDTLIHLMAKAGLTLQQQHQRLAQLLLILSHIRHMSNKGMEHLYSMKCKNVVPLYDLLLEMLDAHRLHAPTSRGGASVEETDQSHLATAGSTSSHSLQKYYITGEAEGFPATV

Row | Structure (SMILES) | Potency [1] | Potency [2] | Potency [3] | Potency [4] | outcome [5] | Potency [6] | Potency [7] | Potency [8] | Potency [9] | Potency [10]
1 | CC(=O)Nc1ccccc1O | inactive | inactive | inactive | inactive | inactive | inactive | inactive |  |  | 
2 | CC/C=C/CCO | inactive | inactive | inactive | inactive | inactive | inactive | inactive |  |  | 
3 | Clc1ccccc1-c1nc(-c2ccncc2)no1 | inactive | inactive | inactive | 2.66 µM (active) | inactive | inactive | inactive |  |  | 
4 | CCCCC(CC)COCCC#N (configuration not stated) | inactive | inactive | inactive | inactive | inactive | inactive | inactive |  |  | 
5 | Cc1ccc(S(=O)(=O)NC(=O)NC2CCCC2)cc1 | inactive | inactive | inactive | inactive | inactive | inactive | inactive | inactive |  | 
6 | CS(C)=O | inactive | inactive | inactive | inactive | inactive | inactive | inactive |  |  | 
7 | CC(=O)CC/C=C(\C)CC/C=C(\C)CC/C=C(\C)CCC=C(C)C | inactive | inactive | inactive | inactive | inactive | inactive | inactive |  |  | 
8 | O=C(O)c1cc(C(=O)O)cc([N+](=O)[O-])c1 | inactive | inactive | inactive | inactive | inactive | inactive | inactive |  |  | 
9 | Sc1nc(S)nc(S)n1 | inactive | inactive | inactive | inactive | inactive | inactive | inactive |  |  | 
10 | CCCC(=O)OCCC(C)C |  | inactive | inactive | inactive | inactive | inactive | inactive |  | inactive | inactive
11 | O=[N+]([O-])c1ccc(Cl)cc1Cl | inactive | inactive | inactive |  | inactive | inactive | inactive |  |  | 
12 | CC(C)(O)C(=O)O | inactive | inactive | inactive | inactive | inactive | inactive | inactive |  |  | 
13 | CC(=O)Oc1cccc2c1C(=O)c1c(OC(C)=O)cc(C(=O)O)cc1C2=O | inactive |  |  |  | inactive | inactive | inactive |  |  | 
14 | O=C(O)c1ccccc1[N+](=O)[O-] | inactive | inactive | inactive |  | inactive | inactive | inactive |  |  | 
15 | O=c1[nH]nc(-c2ccc([N+](=O)[O-])o2)o1 | inactive |  |  | inactive | inactive |  |  |  |  | inactive
16 | CCN(CC)CC(=O)OCC(=O)[C@@]1(O)CC[C@H]2[C@@H]3CCC4=CC(=O)CC[C@]4(C)[C@H]3[C@@H](O)C[C@@]21C |  | inactive | inactive | inactive | inactive | inactive | inactive |  | inactive | inactive
17 | CC(C)C[C@H](NC(=O)[C@H](Cc1ccccc1)NC(=O)c1cnccn1)B(O)O | inactive | 0.266 µM (active) |  |  | inactive | 1.06 µM (active) | 5.31 µM (active) |  |  | 0.0596 µM (active)
18 | NC(=O)c1ccccc1C(N)=O | 49.2 µM (active) |  | inactive | inactive | inactive | inactive | inactive |  | inactive | inactive
19 | Oc1ccc(CCNCCCCCCNCCc2ccccc2)cc1O | inactive |  | inactive |  | inactive | 29.8 µM (active) |  |  |  | inactive
20 | CCCCCCCCCC(C)C=O (configuration not stated) | 24.5 µM (active) | inactive | inactive | inactive | inactive | inactive | inactive |  |  | 
21 | CCCOC(C)=O |  | inactive | inactive | inactive | inactive | inactive | inactive |  | inactive | inactive
22 | CC(=O)S[C@H](C(=O)N[C@H]1Cc2ccccc2[C@H]2CCC[C@@H](C(=O)O)N2C1=O)C(C)C | inactive | inactive | inactive | inactive | inactive | inactive | inactive |  |  | 
23 | CCC(C)CCCC(C)(C)O (configuration not stated) | inactive | inactive | inactive | inactive | inactive | inactive | inactive |  |  | 
24 | Cc1c(-c2cccnc2)c2ccccc2n1CCCCC(=O)O | inactive | inactive | inactive | inactive | inactive | inactive | inactive |  |  | 
25 | CCC(=O)O[C@@H]1C[C@H]2CC[C@]1(C)C2(C)C | inactive | inactive | inactive |  | inactive | inactive | inactive |  |  | 
26 | C[Si](C)(C)O[Si](C)(C)O[Si](C)(C)C | inactive | inactive | inactive | inactive | inactive | inactive | inactive |  |  | 
27 | [O-][n+]1ccc(Cl)cc1 | inactive | inactive | inactive |  | inactive | inactive | inactive |  |  | 
28 | CCc1c(C)[nH]c2c1C(=O)C(CN1CCOCC1)CC2 (configuration not stated) | inactive | inactive | inactive |  | inactive | inactive | inactive |  |  | 
